Results filed as inconclusive are left out. A call without a number means that no potency is given here. The source made the active and inactive calls. Calls come from the whole dose curve; as a rule, active = well fitted cell-killing curve with a large enough effect in the repeat runs; inconclusive = weak or mixed curves, or effect the other way; inactive = flat fitted curve, though single readings scatter.
Experiment: cAMP Responsive Elements (CRE) small molecule agonists, cell-based qHTS assay: qHTS cell viability counter screen (AID 2060914); note: nearly all actives have a fitted effect of over 50% in size
Conditions: CRE-bla HEK293T viability, CellTiter-Glo luminescence, 5 h; series mostly up to 92.4 µM
In short: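 Cytotoxicity counter screen multiplexed with the CRE-bla reporter assay in HEK 293T cells: 3 h compound exposure at 37 °C, followed by CellTiter-Glo luminescence measured in the same wells.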

Q: For `COC(=O)c1cc(Cl)c(NC(C)=O)cc1OC`, which Potency is on record?
A: inactive

Q: With `CC(C)=CCO` as the molecule, how does the Potency read?
A: inactive

Q: Which Potency does the source give for `CCC=CC#N` here?
A: inactive

Q: For `CCN[C@H]1CN(CCCOC)S(=O)(=O)c2sc(S(N)(=O)=O)cc21`, which Potency is on record?
A: inactive

Q: Which Potency does the source give for `CCN1CCCC1CNC(=O)c1cc(S(N)(=O)=O)ccc1OC` (stereo not given) here?
A: inactive

Q: For `NC1(c2ccc(-c3nc4ccn5c(=O)[nH]nc5c4cc3-c3ccccc3)cc2)CCC1`, which Potency is on record?
A: inactive

Q: For `CC(C)(C)C(=O)/C=C/c1ccc(Cl)cc1`, which Potency is on record?
A: inactive

Q: With `CCCN1CCCC[C@H]1C(=O)Nc1c(C)cccc1C` as the molecule, how does the Potency read?
A: inactive

Q: Which Potency does the source give for `CNC(=S)NC` here?
A: inactive

Q: For `CC(C)(C)OC(=O)N1C[C@@H](F)C[C@H]1C(=O)O`, which Potency is on record?
A: inactive

Q: For `CCN1CCN(c2cc3c(cc2F)c(=O)c(C(=O)O)cn3C2CC2)CC1`, which Potency is on record?
A: inactive

Q: For `NNC(=O)c1cccc(C(=O)NN)c1`, which Potency is on record?
A: inactive

Q: With `COc1cc(CCC(C)=O)ccc1O` as the molecule, how does the Potency read?
A: inactive

Q: Which Potency does the source give for `O=Cc1cc(O)ccc1Br` here?
A: inactive

Q: Which Potency does the source give for `CCCCCCOC(C)=O` here?
A: inactive

Q: Which Potency does the source give for `Nc1ccn([C@H]2CC[C@@H](CO)O2)c(=O)n1` here?
A: inactive

Q: For `CCCCNC(=O)NS(=O)(=O)c1ccc(C)cc1`, which Potency is on record?
A: inactive

Q: For `CC(=O)c1sc(C)nc1C`, which Potency is on record?
A: inactive

Q: For `CCCCCCO`, which Potency is on record?
A: inactive

Q: With `O=C(O)c1cc2ccccc2nc1C(=O)O` as the molecule, how does the Potency read?
A: inactive

Q: For `Cc1ccc(C=O)cc1`, which Potency is on record?
A: inactive

Q: For `CC(C)(O)c1ccccc1`, which Potency is on record?
A: inactive

Q: Which Potency does the source give for `O=C(O)/C=C/C(=O)O` here?
A: inactive

Q: Which Potency does the source give for `CC(C)=NNC(N)=S` here?
A: inactive

Q: With `C=CC(C)(CCC=C(C)C)OC(=O)/C=C/c1ccccc1` (stereo not given) as the molecule, how does the Potency read?
A: inactive

Q: With `Cc1cc(O)ccc1O` as the molecule, how does the Potency read?
A: inactive

Q: For `Brc1ccc(Oc2ccc(Br)cc2)cc1`, which Potency is on record?
A: inactive

Q: For `CC(C)OC(=O)C(O)(CC(=O)O)CC(=O)O`, which Potency is on record?
A: inactive

Q: With `CCn1cc(C(=O)O)c(=O)c2cc(F)c(N3CCNCC3)nc21` as the molecule, how does the Potency read?
A: inactive

Q: For `O=C1CCCCCCCCCCCCCCO1`, which Potency is on record?
A: inactive

Q: Which Potency does the source give for `CC(=O)OCCOCCOCCOC(C)=O` here?
A: inactive

Q: Which Potency does the source give for `N#CSc1ccc(N)c([N+](=O)[O-])c1` here?
A: inactive

Q: With `Cc1ccc(C(C)c2ccc(C)c(C)c2)cc1C` as the molecule, how does the Potency read?
A: inactive

Q: For `CC(C)C[C@H](NC(=O)OCC1c2ccccc2-c2ccccc21)C(=O)O`, which Potency is on record?
A: inactive

Q: Which Potency does the source give for `CCOC(=O)CC#N` here?
A: inactive

Q: With `NC(=O)c1ccc(N)cc1` as the molecule, how does the Potency read?
A: inactive

Q: For `SC1CCCCC1`, which Potency is on record?
A: inactive

Q: For `Nc1ccc(NCCO)c([N+](=O)[O-])c1`, which Potency is on record?
A: inactive

Q: For `O=C(/C=C/c1ccccc1)OCc1ccccc1`, which Potency is on record?
A: inactive

Q: Which Potency does the source give for `CC(C)n1nc(-c2cc3cc(O)ccc3[nH]2)c2c(N)ncnc21` here?
A: inactive
